# Bioassay records as filed in PubChem BioAssay.
# Only some compounds are listed: those with a hit (about 4.5% of all), similar ones and a draw of the others.
# tim23-1 inh: growth inhibitors of tim23-1 mutant yeast | inhibition, % at 20 µM | 1.3% of 330,000 active | S. cerevisiae tim23-1 growth, BacTiter-Glo luminescence, 24 h;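 active = growth inhibition of the mutant yeast at or above 50%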;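 also: temperature-sensitive mutant grown at 25 °C; plate controls were DMSO-treated mutant yeast for no effect and medium wells lacking yeast for full effect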
# SKKanGAS inh: SKKanGAS growth inhibition; S. pyogenes SKKanGAS, kanamycin growth, BacTiter-Glo, 6 h; 1.3% of 300,000 active; inhibition, % at 7.5 µM; AID 1662;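 active = mean replicate score, as percent of positive control median, at least 50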;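 also: strain carries kanamycin resistance gene driven by streptokinase promoter and grows in 40 µg/ml kanamycin; loss of luminescence reflects streptokinase promoter inhibition or plain growth inhibition; 0% = median of DMSO wells and 100% = positive control at its reference dose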
# tim10-1 inh: growth inhibitors of tim10-1 mutant yeast | AID 463190 | 2.2% of 330,000 active | S. cerevisiae tim10-1 ts strain growth, BacTiter-Glo, 24 h | inhibition, % at 20 µM;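 active = inhibition of at least 40%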;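 also: mutant grown at 25 °C; 0% = DMSO wells with yeast and 100% = wells holding no yeast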
# NALP3 yeast inh: NALP3 inhibition in yeast; Yeast reconstituted NLRP3/ASC/caspase-1, beta-gal luminescence, 24 h; inhibition, % at 10 µM; 0.39% of 330,000 active; AID 2825;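 active = inhibition of 50% or more; inactive = inhibition below 50%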;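 also: plate controls were induced DMSO wells for no effect and uninduced yeast grown without galactose for full effect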
# TIM10 inh: TIM10 yeast growth inhibition. inhibition, % at 10 µM. 1.4% of 330,000 active. S. cerevisiae TIM10 strain growth, BacTiter-Glo luminescence, 24 h;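 active = inhibition of 40% or more at the single tested concentration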;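 also: wild-type TIM10 isogenic control strain grown at permissive 25 °C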
# PfHsp90 yeast 2: inhibits growth of yeast expressing Plasmodium falciparum Hsp90 | inhibition, % at 9.4 µM | 0.32% of 310,000 active | S. cerevisiae expressing PfHsp90, BacTiter-Glo ATP, 48 h; yeast lacking PDR1 and PDR3 efflux regulators | AID 504621;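 active = every replicate shows inhibition above about 80%, whatever the replicate mean, limit read from the data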;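 also: 0% = DMSO neutral controls and 100% = 20 µM radicicol positive controls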
# TIM10 conf: TIM10 yeast growth inhibition, confirmed. shares compounds with TIM10 inh. S. cerevisiae tim10 strain growth, BacTiter-Glo luminescence, 24 h. inhibition, % at 10 µM. 63% of 4,600 active;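 active = inhibition of yeast growth at or above a set limit in either of two replicates at 10 µM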;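 also: this counterscreen used the strain with wild-type TIM10; 0% = yeast with DMSO and 100% = medium wells lacking yeast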
# * marks the source's active call; other numbers are inactive results; · = not tested or not shown.
SMILES,tim23-1 inh,SKKanGAS inh,tim10-1 inh,NALP3 yeast inh,TIM10 inh,PfHsp90 yeast 2,TIM10 conf
O=C(COC(=O)c1c(F)cccc1F)NCc1cccs1,7.9,·,-4.6,13.0,70.7*,·,-1.3
NNC(=O)c1n[nH]c2c1CC(C1CCCCC1)CC2 (configuration not stated),47.7,·,34.1,5.5,15.6,10.4,·
COc1ccc(-c2cn3cc(C(F)(F)F)cc(Cl)c3n2)cc1,30.8,-1.0,28.8,32.6,51.5*,8.0,37.1*
CC(C)Cn1c(C(C)C)nc([N+](=O)[O-])c1S(=O)(=O)c1ccc(F)cc1,30.3,8.9,39.8,8.4,40.2*,41.0,30.0
CCc1nc2cc(C)nn2c2nc3ccccc3n12,17.0,-3.4,5.9,-1.8,10.0,25.9,·
O=c1[nH]c(Cc2cccc(C(F)(F)F)c2)nc2ccccc12,11.0,5.6,0.6,8.6,10.6,3.3,·
O=[N+]([O-])c1ccc(-c2nn(-c3ccccc3)cc2/C=N/n2c(-c3ccncc3)n[nH]c2=S)cc1,-13.9,16.6,3.2,1.2,0.8,-28.3,·
COC(=O)c1cccc(NC(=O)CCCN2C(=O)NC3(CCCC3)C2=O)c1,5.5,·,-5.9,10.8,-1.1,4.8,·
N/C(=N\OC(=O)c1ccc([N+](=O)[O-])cc1)c1ccc(Br)cc1,32.0,-4.7,9.4,17.3,10.0,-17.8,·
COc1cc(C(=O)OCC(=O)N2CCC(C)CC2)cc2c1OCCO2,22.5,·,-3.6,8.1,6.2,5.9,·
COc1ccc(-c2cc(-c3ccccc3O)[nH]n2)cc1OC,25.1,-3.8,17.4,2.9,29.0,·,·
COc1ccc(CN2CCNC(=O)C2CC(=O)NC2CC(C)(C)CC(C)(C)C2)cc1OC (configuration not stated),14.8,-2.5,16.2,-8.7,3.9,6.7,·
O=C(c1ccc([N+](=O)[O-])o1)N1CCN(c2nc3c(Cl)cccc3s2)CC1,5.6,9.3,24.0,38.7,55.6*,-47.7,84.5*
Cc1cc(/C(N)=N/OC(=O)c2ccc(Cl)cc2)no1,0.6,4.0,-8.9,21.9,-8.2,2.3,·
c1ccc(-c2csc3nnc(SCc4ccc5c(c4)OCCO5)n23)cc1,39.9,2.9,39.1,3.2,41.0*,-15.4,29.8*
COc1ccc(C(=O)N2CC3(CC(c4cccc(NC(=O)CC(c5ccccc5)c5ccccc5)c4)=NO3)C[C@H]2C(N)=O)cc1 (some centres not stated),21.5,31.4,23.7,12.9,96.1*,9.7,-5.0
CCn1ccnc1CN1CCc2c([nH]c3ccccc23)C1CC(C)C (configuration not stated),23.1,19.0,9.2,20.3,2.8,-17.2,·
O=C(COC(=O)CC1CC2CCC1C2)NCc1ccc(F)cc1 (configuration not stated),21.6,·,5.0,8.6,3.3,·,·
CCOC(=O)C/C(N)=N/NC(=O)c1ccc(Cl)cc1Cl,-0.3,-1.7,-0.2,16.4,9.9,11.0,·
COc1ccc2nc(NC(=O)C3CCN(S(=O)(=O)c4cccc5nsnc45)CC3)sc2c1,18.3,·,18.7,5.2,40.2*,-8.7,-24.2
COc1ccc2occ(C(=O)c3cccs3)c2c1,28.2,2.2,6.6,24.5,42.2*,-16.8,38.9*
COc1ccc(S(=O)(=O)N=C2C=C(C)C(=O)C(C)=C2)cc1,17.8,10.3,17.5,-12.7,7.1,-13.4,·
C[C@H](CO)N1C[C@H](C)[C@@H](CN(C)S(=O)(=O)c2cn(C)cn2)Oc2c(NS(=O)(=O)c3ccccc3)cccc2C1=O,1.7,·,8.4,-4.4,7.9,13.8,·
COc1cccc2cc(-c3n[nH]c(=S)n3C)oc12,27.6,-5.9,38.0,22.9,41.5*,-0.9,20.1
Cn1c(/C=C/c2ccccc2)nc2ccccc21,49.1,21.7,20.5,41.6,54.6*,62.7,47.9*
SMILES,tim23-1 inh,SKKanGAS inh,tim10-1 inh,NALP3 yeast inh,TIM10 inh,PfHsp90 yeast 2,TIM10 conf
Cc1cc2nc(C)n3c4ccccc4nc3n2n1,42.8,5.4,37.9,16.4,58.7*,18.8,44.9*
O=C(COc1cccc2ccccc12)Nc1nc2ccccc2[nH]1,19.8,·,15.0,37.1,41.2*,-10.8,20.1
COc1cc(/C=C(/C(=O)c2cccs2)c2nc3ccccc3[nH]2)ccc1O,24.6,5.3,38.1,-7.8,43.2*,15.8,33.6*
CCOc1ccccc1OCCC(=O)OCC(=O)Nc1c(C)cc(C)cc1C,25.6,2.6,18.1,12.5,-3.4,-12.3,·
Cc1ccc(/C(N)=N/OC(=O)Cc2cccs2)cc1,18.8,7.6,16.4,11.6,22.8,28.5,·
COc1ccc(CNC(=S)Nc2ccccc2-c2ccccc2)cc1,14.7,5.7,23.8,9.8,47.7*,·,30.4
O=C(O)c1nnn(-c2cc(C(F)(F)F)cc(C(F)(F)F)c2)c1-c1ccccc1,5.2,-5.1,0.4,-7.1,41.4*,-4.3,12.3
COc1cc(OC)cc(C(=O)NC(=S)NCCc2ccccc2)c1,48.4,-3.8,22.4,-3.1,44.0*,-21.0,18.1
CC(C)C(c1nnnn1C1CCCCC1)N1CCc2ccccc21 (configuration not stated),-6.6,0.2,29.0,-39.2,46.0*,16.8,31.2*
CC(=O)Nc1ccc2c(c1)CCc1ccccc1-2,40.0,0.4,38.6,28.0,14.4,10.8,·
CCn1cc(Br)c(C(=O)Nc2ccc(Cl)c(Cl)c2)n1,24.3,-1.3,38.0,-4.2,61.8*,-57.4,45.2*
COc1cccc2cc(-c3nc4ccccc4o3)c(=O)oc12,29.6,-0.4,25.9,26.8,60.4*,67.0,67.4*
CCCNC(=O)NC(=O)CN1C(=O)NC(C)(c2ccc3ccccc3c2)C1=O (configuration not stated),11.7,1.9,-1.3,15.2,-9.3,-81.1,·
O=C(O)COc1ccc(Br)cc1/C=C1/SC(=O)N(CC(=O)N2CCCC2)C1=O,-0.9,-0.2,16.4,11.2,2.1,-10.3,·
Cc1ccc2nc(CSc3nc(C)ccc3C#N)[nH]c2c1,34.7,-0.4,38.2,8.1,60.7*,4.8,48.1*
O=C1C=C(c2cccc3c2sc2ccccc23)C[C@@H](c2ccc(F)cc2)C1,9.8,·,1.8,15.9,2.0,3.3,·
O=C(CCc1ccc(O)cc1)c1c(O)cc(O)cc1O,17.2,2.1,8.6,3.8,-13.2,-10.7,·
Cc1cc2nc(/C=C/c3cccnc3)[nH]c2cc1C,37.5,-3.5,-3.8,24.5,51.2*,5.8,68.7*
